Screening data from PubChem BioAssay.
a7 integrin act: integrin-mediated muscular dystrophy alleviation activation | AID 624291 | alpha7betagal myoblasts, beta-gal FDG fluorescence, 48 h | Potency, µM (titrated, usually from 38.3 µM), usual class: activators | actives 0.064% (n = 350,000); also: nearly all actives have a fitted effect of over 60% in size
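Alpha7betagal+/- myoblasts (passage 13) were plated 16-24 hr, then exposed to compounds (1:260 dilution of DMSO stock) for 48 hours at 37C. After MPER lysis, β-galactosidase reporter activity was read as FDG fluorescence (ex 480/em 540) after 30 minutes.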
SW480 rerep: DNA re-replication induction in SW480 cells; SW480 DNA re-replication, Hoechst DNA content imaging, 48 h; Potency, µM (top dose mostly 46.1 µM), usual class: activators; actives 1.8% (n = 340,000); also: nearly all actives have a fitted effect of over 55% in size
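Image-based read-out: total Hoechst fluorescence of nuclei (405 nm excitation, 500-530 nm emission), with hits raising the fraction of high-intensity nuclei. SW480 colon cells incubated 48 hr with compounds at 37 C.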
MCF10A rerep: DNA re-replication induction in MCF 10a cells; Potency, µM (titrated, usually from 46.1 µM), actives largely listed as activators; MCF 10A DNA re-replication, Hoechst nuclear intensity, 48 h; actives 2.9% (n = 350,000); also: nearly all actives have a fitted effect of over 50% in size
A-T KAP1 phos: potential ataxia-telangiectasia treatments restoring KAP-1 phosphorylation; F2112 A-T fibroblasts, KAP-1 phosphorylation AlphaLISA; neocarzinostatin DNA damage 30 min before lysis; Potency, µM (top dose mostly 57.5 µM), hits mostly activators; actives 0.19% (n = 320,000); also: nearly all actives have a fitted effect of over 45% in size
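hTERT-immortalized A-T patient fibroblasts (F2112), 500 cells/well in OPTI-MEM, 1% FBS, got compounds for 60 min, then NCS for 30 min at 37C. Lysates were then assayed for phospho-KAP-1 by AlphaLISA (anti-pKAP1 donor, anti-KAP1 acceptor beads), 6 hr at 25C.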
Mito fusion act: blocks mitochondrial division or promotes mitochondrial fusion | S. cerevisiae fusion-defective mutant growth rescue, CellTiterGlo 48 h | Potency, µM (titrated, usually from 46.1 µM), usual class: activators | actives 0.23% (n = 320,000) | AID 485298; also: nearly all actives have a fitted effect of over 45% in size
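Yeast fusion mutant, YPEG (non-fermentable carbon), compound, 48 h at 37C non-permissive; CellTiterGlo added, 10 min RT, luminescence read. Rescued growth = division inhibition.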
A number is an active result; i = inactive; ? = inconclusive; nt = not tested or not shown; [ ] = remark or other dose. Compounds with a hit are over-represented: about 4.2% of the library has one in this group of screens. Calls follow the shape of the dose curve; as a rule, active = well fitted activation curve with a large enough effect; inconclusive = small, poorly fitted or top-dose-only effect; inactive = no such curve, though single readings can be large or run the other way.

SMILES	a7 integrin act	SW480 rerep	MCF10A rerep	A-T KAP1 phos	Mito fusion act
O=C(c1cccs1)N1C[C@@H](n2cc(C3CC3)nn2)[C@H](O)C[C@@H]1c1ccc(Cl)cc1	i	nt	nt	nt	nt
CCOC(=O)C1CN(Cc2ccccc2)C(=O)C1=O (stereo not drawn)	i	i	i	nt	nt
CN(C)c1cccc2c(S(=O)(=O)N3CCCC3)cccc12	i	i	?	20µM	i
CC1CCN(S(=O)(=O)c2ccc3c(c2)CCC(=O)N3CC(=O)Nc2cccc(C#N)c2)CC1	nt	nt	nt	i	i
c1ccc(-c2cc(-c3ccncc3)nc3ccc4ccccc4c23)cc1	i	?	15µM	i	i
C#CCOCCOCCOCCNc1nc(N2CCN(C(=O)[C@H]([C@@H](C)CC)n3cc([C@@H](N)CC(C)C)nn3)CC2)nc(N2CCN(C(=O)[C@H](CCCCN)n3cc([C@@H](N)CO)nn3)CC2)n1	i	i[9.22 µM]	i	i	i
O=C(OCC(=O)c1c[nH]c2ccccc12)c1cc2ccccc2cc1O	i	i	12µM	i	i
Cc1cccc(N2CCN(C(=O)CN3C(=O)NC(C)(C4CC4)C3=O)CC2)c1C (stereo not drawn)	i	?	i	i	i
O=C(N/N=C/c1cc([N+](=O)[O-])ccc1O)c1cccc(N2CCCC2=O)c1	i	9.2µM	i	i	i
COc1cc(NC(=O)CN(C)S(=O)(=O)c2ccc3c(c2)CC(C)N3C(C)=O)cc(OC)c1 (stereo not drawn)	i	i	i	i	i
COCCCNC(=O)CC1C[C@H](C(=O)N2CCCCC2)[C@@]2(CCc3ccccc3)c3[nH]c4ccc(OC)cc4c3CCN2C1=O (stereo partly drawn)	i	18µM	i	i	nt
COc1cc2c(C#CCCCO)c(-c3ccc(C#N)cc3)oc(=O)c2cc1OC	i	?	6.5µM	i	i
N#C/C(=C\c1ccc(N2CCOCC2)o1)c1ccccc1	i	?	i	?	i
O=C(Oc1ccc(F)cc1)c1cccnc1	i	i	i	?	i
Cc1cccc(NS(=O)(=O)c2ccc(C)c(C(=O)NNC(=O)c3csc(N4CCOCC4)n3)c2)c1	i	i	?	nt	nt
CCOc1ccc(S(=O)(=O)NCc2cccnc2)cc1NC(=O)c1ccccc1F	i	9.2µM	13µM	i	i
CN(C(=O)c1cccc(NC(=O)Cc2cccc(NC(=O)C3CCCN(C(=O)C4CCCC4)C3)c2)c1)C1CC1 (stereo not drawn)	i	i	?	nt	nt
Cc1cccc(C)c1NC(=S)N(Cc1ccco1)C1CCN(C(C)C)CC1	i	i	i	i	i
Cc1noc(C)c1C(=O)Nc1ccc(S(=O)(=O)N2CCC(C)CC2)cc1	i	18µM	i	i	i
COc1ccc(S(=O)(=O)N(C)CC(=O)Nc2ccc3c(c2)OCO3)cc1	i	i	i	i	i
COc1cccc(NC(=O)CCC2CCN(C(=O)C(OC)c3ccccc3)CC2)c1 (stereo not drawn)	i	nt	nt	nt	nt
COc1cccc2c1C1COC3C4CC(C(=O)O)C(C(C2)N13)N4C (stereo not drawn)	i	?	2.6µM	nt	nt
Cc1cccc(NC(=O)CSc2ncnc3nc[nH]c23)c1C	i	?	23µM	i	i
Cn1cc(C(=O)N/N=C/c2c(O)ccc3ccccc23)ccc1=O	i	i	26µM	i	i
N#C/C(=C/c1ccc(N2CCOCC2)o1)c1ccc(Br)cc1	i	5.8µM	5.8µM	?	i
SMILES	a7 integrin act	SW480 rerep	MCF10A rerep	A-T KAP1 phos	Mito fusion act
CCOc1ccc2nc(NCCCNS(=O)(=O)c3ccccc3)c(C#N)cc2c1	i	7.3µM	2.9µM	?	i
Cn1cncc1C#Cc1c(-c2ccc(S(C)(=O)=O)cc2)sc2ccccc12	i	0.73µM	?	i	nt
CCCCC1CC(=O)NC1(C(=O)OCC)C(=O)OCC (stereo not drawn)	i	i	i	nt	nt
CC(C)(C)SCCNC(=O)CN(c1ccc(F)cc1)S(C)(=O)=O	i	i	i	i	6.3µM
Cc1cc(Br)c(S(=O)(=O)n2nnc3ccccc32)cc1C	i	?	10µM	i	i
CC1(C)Cc2c(cnn2-c2ccc(F)cc2)C(NC(=O)CN2CCCCC2=O)C1 (stereo not drawn)	i	i	i	i	i
CCNc1nc(N)c(C(=O)c2ccc(Cl)s2)s1	i	?	0.92µM	i	i
CC(C)C(c1nnnn1C(C)(C)C)N1CCC(Cc2ccccc2)CC1 (stereo not drawn)	i	i	21µM	i	?
CCc1ccc(-c2nn(-c3ccccc3)cc2C2SCC(=O)N2Cc2ccco2)cc1 (stereo not drawn)	i	i	?	nt	i
Cc1ccc(NC(=O)CCc2nc3ccccc3s2)c(O)c1	i	i	i	i	i
O=C(O)c1cccc2c1C(=O)c1cccc3snc-2c13	i	i	?	i	i
